Compound activity as filed in PubChem.
pPAFAH FP inh: pPAFAH (human) enzyme inhibition | Q13093 | recombinant pPAFAH, FP-rhodamine probe fluorescence polarization | inhibition, % at 3.39 µM | 330,000 tested, 1.5% active;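 active = inhibition above the mean inhibition across the screen plus 3 SD, cut at about 25% in these data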;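 note: inhibitors block binding of the rhodamine activity-based probe so polarization drops; 0% = enzyme with DMSO and 100% = wells lacking pPAFAH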
PP1 counter: PP1-alpha (human) inhibition in PP5 counter-screen; purified PP1alpha, OMFP fluorescence; 320,000 tested, 0.9% active; P62136; inhibition, % at 6.7 µM;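 active = inhibition above the mean inhibition of all tested compounds plus 3 SD, computed separately for each screening campaign, cut at about 15% in these data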
PAFAH1B3 FP inh: blocks human PAF acetylhydrolase 1B catalytic subunit 3; recombinant PAFAH1B3, FP-rhodamine probe, fluorescence polarization; Q15102; 340,000 tested, 0.28% active; inhibition, % at 3.39 µM;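 active = inhibition above the screen-wide average of all tested compounds plus 3 SD, cut at about 25% in these data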;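 note: 0% = enzyme with DMSO only and 100% = wells lacking PAFAH1B3 protein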
Target sequence (Q15102 whole entry, looked up): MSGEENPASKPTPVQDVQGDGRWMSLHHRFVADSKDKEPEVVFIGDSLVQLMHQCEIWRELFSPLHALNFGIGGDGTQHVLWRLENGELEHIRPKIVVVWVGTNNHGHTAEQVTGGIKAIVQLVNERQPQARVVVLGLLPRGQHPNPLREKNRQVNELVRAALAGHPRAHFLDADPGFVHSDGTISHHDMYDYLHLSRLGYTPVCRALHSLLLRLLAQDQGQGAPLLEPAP
PAFAH2 inh: PAFAH2 (human) inhibition; inhibition, % at 3.39 µM; AID 492956; Q99487; recombinant PAFAH2, FP-rhodamine activity probe, fluorescence polarization; 340,000 tested, 0.99% active;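 active = inhibition above the mean over all tested compounds plus 3 SD, cut at about 30% in these data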;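 note: inhibitors block probe labeling of enzyme so polarization drops; 0% = enzyme with DMSO and 100% = wells lacking PAFAH2 protein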
PP5 inh: blocks human protein phosphatase 5 activity | P53041 | purified PP5c, OMFP substrate fluorescence | inhibition, % at 6.7 µM | 320,000 tested, 0.18% active | AID 1987;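 active = inhibition above the campaign's mean inhibition across all tested compounds plus 3 SD, cut at about 9.5% in these data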;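 note: 0% = DMSO only and 100% = 100 µM cantharidin control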
PAFAH1B2 FP inh: inhibitors of human PAFAH1B2; AID 492953; recombinant PAFAH1B2, FP-rhodamine activity probe, fluorescence polarization; inhibition, % at 3.39 µM; P68402; 340,000 tested, 1.2% active;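 active = inhibition above the mean of all tested compounds plus 3 SD, cut at about 24% in these data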;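 note: 0% = enzyme with DMSO and 100% = wells lacking PAFAH1B2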
Target sequence (P68402 whole entry, looked up): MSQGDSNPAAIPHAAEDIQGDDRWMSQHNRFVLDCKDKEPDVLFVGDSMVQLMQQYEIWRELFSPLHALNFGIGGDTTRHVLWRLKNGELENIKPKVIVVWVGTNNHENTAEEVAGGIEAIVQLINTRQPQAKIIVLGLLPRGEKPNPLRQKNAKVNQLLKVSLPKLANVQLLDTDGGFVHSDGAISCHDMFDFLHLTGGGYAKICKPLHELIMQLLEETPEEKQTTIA
PP1 inh confirm: confirmation of human PP1 phosphatase inhibitors; shares compounds with PP1 counter; purified PP1alpha, OMFP substrate fluorescence; inhibition, % at 6.7 µM; 1,900 tested, 52% active; AID 2358;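 active = mean PP1 inhibition above a set limit taken from the earlier primary screen, cut at about 15% in these data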
PP5 inh counter: inhibits human PP5 phosphatase in PP1 counter-screen; 1,900 tested, 4% active; inhibition, % at 6.7 µM; purified PP5c, OMFP fluorescence; AID 2360; shares compounds with PP1 counter;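 active = mean PP5 inhibition over triplicate wells above about 9.5% taken from the earlier PP1 screen, limit read from the data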
The depositor's hits bear a star; · = no result shown. A selection: hits, their analogues and other compounds. The true share with any hit is near 3.4%.

SMILES	pPAFAH FP inh	PP1 counter	PAFAH1B3 FP inh	PAFAH2 inh	PP5 inh	PAFAH1B2 FP inh	PP1 inh confirm	PP5 inh counter
COc1ccccc1N(CC(=O)N1CCCC1)S(=O)(=O)c1cc([N+](=O)[O-])ccc1Cl	3.6	·	-0.2	14.1	·	1.2	·	·
O=C(Nc1nnc(-c2ccccc2Cl)o1)c1nc2ccccc2s1	12.3	40.3*	1.2	0.0	-0.4	-2.5	31.3*	-1.3
CCOC(=O)C1=C(c2ccccc2)NC(N)=NC1c1ccc(OCc2ccc(C(=O)OC)cc2)cc1 (stereo unspecified)	-2.3	43.8*	1.2	-9.0	1.9	-2.6	31.4*	-4.0
Cc1cc(C)c2sc(NNC(=O)c3ccc(S(=O)(=O)N4CCc5ccccc5C4)cc3)nc2c1	15.0	24.3*	14.3	9.1	3.9	16.2	37.5*	-2.1
Cc1cc(-c2nnc3n2N=C(c2ccc(-c4ccccc4)cc2)CS3)n[nH]1	1.6	34.3*	5.5	5.1	-0.2	-5.3	22.6*	-0.6
CCc1cc(C(=O)NCC(c2ccco2)N2CCCCC2)sc1C (stereo unspecified)	-4.2	-1.2	6.9	5.0	2.7	1.7	·	·
Nc1cc(=O)[nH]c(SCC(=O)NNC(=O)Cc2ccccc2)n1	0.6	3.9	5.3	-2.8	2.6	-0.3	·	·
Cc1ccc2nc(N3C(=O)C(O)=C(C(=O)c4ccc(C)o4)C3c3cccc(O)c3)sc2c1 (stereo unspecified)	4.8	25.3*	4.8	12.8	1.7	-3.3	26.6*	9.7*
CCOC(=O)Cn1c(=NC(=O)c2sc3ccccc3c2Cl)sc2cc(S(N)(=O)=O)ccc21	-2.5	30.4*	-41.0	-26.8	-0.3	-15.7	31.5*	-3.0
CC1CCN(C(=O)CCNS(=O)(=O)c2ccc(Br)cc2)CC1	9.4	0.0	6.6	3.7	2.2	22.1	·	·
COc1ccc(NC(=O)c2c(C)cc(=O)oc2C)c(OC)c1	1.4	35.5*	1.9	-1.9	-1.3	-1.8	-6.9	-5.3
O=S(=O)(NCC1COc2ccccc2O1)c1ccccc1F (stereo unspecified)	3.4	·	2.4	9.7	·	6.3	·	·
COc1ccc(S(=O)(=O)N2CCN(c3ccc(F)cc3)CC2)cc1C(=O)N1CCOCC1	4.7	-1.8	2.8	-3.8	-0.2	1.8	·	·
Cc1ccc(NC2c3ncccc3C(=O)N2c2ccccc2C)cc1C (stereo unspecified)	8.9	30.4*	0.1	0.6	8.2	6.5	25.7*	1.4
COc1ccc(CCNC(=O)CNS(=O)(=O)c2ccc(Br)s2)cc1OC	3.3	0.3	7.4	7.6	0.4	4.5	·	·
NC(=O)CC(NC(=O)Cc1ccc(Br)cc1)c1ccc(NCCc2ccc(F)cc2)c([N+](=O)[O-])c1 (stereo unspecified)	4.8	18.3*	5.8	-2.4	1.0	13.2	25.2*	-1.8
CCCn1c(SCC(=O)N2CC(=O)Nc3ccccc32)n[nH]c1=O	5.5	·	6.2	-2.0	·	1.3	·	·
CCc1nnc(NC(=O)c2ccc(S(=O)(=O)N3CCc4ccccc4C3)cc2)s1	4.7	-3.7	-0.4	-1.9	0.4	6.9	·	·
NC(=O)CC(NC(=O)c1ccc(Br)cc1)c1ccc(NCc2ccc(F)cc2)c([N+](=O)[O-])c1 (stereo unspecified)	2.4	18.7*	1.1	-5.4	2.7	5.2	25.5*	-3.5
O=C(COC(=O)/C=C/c1cccc(C(F)(F)F)c1)NC(=O)NC1CCCC1	·	·	3.5	-3.4	·	-1.6	·	·
O=C(NNC(=O)c1ccc(O)c(Cl)c1)c1cccc(S(=O)(=O)N2CCOCC2)c1	-6.2	10.4	-0.8	-0.7	-3.0	-1.0	·	·
CC(C)(C)C(=O)Nc1cccc(-c2nc3ccccc3c(=O)o2)c1	-1.3	-2.1	8.3	26.5	2.9	2.0	·	·
O=C(CNC1CCCCCC1)Nc1ccc(N2CCCC2)cc1	5.3	1.1	·	·	1.9	·	·	·
CCCSc1cc(NCCOC(=O)CCC)c([N+](=O)[O-])c2nonc12	2.1	5.1	5.7	-7.8	3.9	3.6	·	·
Nc1nc(N)c2[nH]c(-c3ccccc3)nc2n1	·	·	11.6	0.7	·	0.8	·	·
SMILES	pPAFAH FP inh	PP1 counter	PAFAH1B3 FP inh	PAFAH2 inh	PP5 inh	PAFAH1B2 FP inh	PP1 inh confirm	PP5 inh counter
CC1Cc2ccccc2N1S(=O)(=O)c1cccc(C(=O)NC2CC2)c1 (stereo unspecified)	1.0	0.3	-2.7	12.0	1.4	5.5	·	·
CCOC(=O)C1=C(O)C(=O)NC(c2ccccc2)=C(OC2CCCCC2)C1	4.0	23.6*	-2.6	-0.5	1.1	-2.3	31.0*	-1.4
CC(=C/c1ccco1)/C=N/NC(=O)CSc1nnc(SCc2ccc(C)cc2)s1	13.7	11.1	4.5	-8.9	1.7	3.3	·	·
O=C(c1ccc2c(=O)n(Cc3ccc(Cl)cc3)c(=S)[nH]c2c1)N1CCCC1	1.0	0.3	3.3	-2.0	-0.1	-4.3	·	·
Cc1ccc(OCCC(=O)NNC(=O)c2nn(C)c(=O)c3ccccc23)cc1	2.2	1.8	12.9	-6.0	-1.3	-1.7	·	·
Oc1cccc2ccc(/C=C/c3cccs3)nc12	7.7	24.2*	7.6	3.2	1.9	5.2	18.7*	-1.1
Cc1cc(C)c(OCC(=O)NCC2CCCO2)c(C)c1 (stereo unspecified)	-2.0	41.6*	5.5	0.3	3.0	2.6	-1.5	-2.4
COC(=O)N/N=C/c1cc(N=Nc2ccccc2Cl)ccc1O	0.0	18.9*	4.1	-16.9	-0.4	1.4	24.8*	0.5
O=c1cc(O)nc(SCc2ccccc2)n1-c1ccc(Cl)cc1	10.0	20.6*	-3.4	-0.2	1.5	-0.1	4.4	-1.9
Cc1cc(-c2ccc3ccccc3c2)n2ncnc2n1	1.8	-1.3	4.2	6.9	0.5	-0.8	·	·
O=C1OCC/C1=C\c1ccccc1	-5.5	1.5	2.4	8.4	2.2	1.4	·	·
CCN1CCN(S(=O)(=O)c2ccc(Cl)c(C(=O)Nc3ccccc3N3CCCCC3)c2)CC1	2.4	22.8*	10.4	-3.6	0.5	11.3	-1.3	-0.7
CCNc1nc(NCC)nc(C(=O)NN)n1	1.9	23.9*	14.7	-1.7	0.8	7.1	4.2	0.3
